The source made the active and inactive calls.

The test system of assay [1] is Plasmodium falciparum Sir2 (PF13_0152, Sir2A). Briefly: Plasmodium falciparum Sir2A binding compounds – biochemical, small-molecule microarray, 635 nm fluorescence, primary screen (AID 1098).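 Further: score merges spot fluorescence intensity with its signal-to-noise ratio.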 The settings on record: fluorescence 635 nm, higher = more signal.
A short description of assay [2]: probe aDKK1 binding to arrayed compounds – biochemical, biotinylated probe, 635/667 nm fluorescence, primary screen (AID 1099).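 Further: score merges 667nm spot fluorescence with signal to noise across triplicate slides.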 The settings on record: small-molecule microarray, higher = more signal.
The nature of assay [3]: probe aCHRDL2 binding to arrayed compounds – biochemical, biotinylated probe, 635/667 nm fluorescence, primary screen (AID 1100). Conditions: small-molecule microarray, higher = more signal.
A short description of assay [4]: change in splice reporter luminescence, either direction, cell-based, HEK293, spliceosome inhibition project, primary screen (AID 1101).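 Further: HEK293 cells carrying a splicing-competent luciferase reporter gene; test concentration not given here.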 Conditions: HEK293 splicing luciferase reporter, 24 h, higher = more signal, called active from +8 up or from −8 down. (In general: A reporter such as luciferase makes a cellular process visible.)
Assay [5] addresses Fibroblast growth factor 10 (Homo sapiens) (UniProt O15520). Briefly: compounds binding fibroblast growth factor 10 – biochemical, small-molecule microarray, 635 nm fluorescence, primary screen (AID 1102). The settings on record: FGF10 binding, fluorescence 635 nm, higher = more signal.
Assay [6] deals with glycogen synthase kinase-3 (GSK3A per assay name; protocol says GSK3B). Briefly: compounds binding glycogen synthase kinase-3 – biochemical, small-molecule microarray, 635 nm fluorescence, GSK3A, primary screen (AID 1103). Further: the record names both GSK3A and GSK3B. The settings on record: fluorescence 635 nm, higher = more signal.
The target of assay [7] is Epidermal growth factor receptor (Homo sapiens) (UniProt P00533). Briefly: compounds binding epidermal growth factor receptor – biochemical, small-molecule microarray, 635 nm fluorescence, primary screen (AID 1104).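 Further: score merges 667 nm emission intensity with spot signal to noise over triplicate slides.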 Conditions: EGFR binding, higher = more signal.
Epidermal growth factor receptor (Homo sapiens), sequence (P00533 whole entry, looked up): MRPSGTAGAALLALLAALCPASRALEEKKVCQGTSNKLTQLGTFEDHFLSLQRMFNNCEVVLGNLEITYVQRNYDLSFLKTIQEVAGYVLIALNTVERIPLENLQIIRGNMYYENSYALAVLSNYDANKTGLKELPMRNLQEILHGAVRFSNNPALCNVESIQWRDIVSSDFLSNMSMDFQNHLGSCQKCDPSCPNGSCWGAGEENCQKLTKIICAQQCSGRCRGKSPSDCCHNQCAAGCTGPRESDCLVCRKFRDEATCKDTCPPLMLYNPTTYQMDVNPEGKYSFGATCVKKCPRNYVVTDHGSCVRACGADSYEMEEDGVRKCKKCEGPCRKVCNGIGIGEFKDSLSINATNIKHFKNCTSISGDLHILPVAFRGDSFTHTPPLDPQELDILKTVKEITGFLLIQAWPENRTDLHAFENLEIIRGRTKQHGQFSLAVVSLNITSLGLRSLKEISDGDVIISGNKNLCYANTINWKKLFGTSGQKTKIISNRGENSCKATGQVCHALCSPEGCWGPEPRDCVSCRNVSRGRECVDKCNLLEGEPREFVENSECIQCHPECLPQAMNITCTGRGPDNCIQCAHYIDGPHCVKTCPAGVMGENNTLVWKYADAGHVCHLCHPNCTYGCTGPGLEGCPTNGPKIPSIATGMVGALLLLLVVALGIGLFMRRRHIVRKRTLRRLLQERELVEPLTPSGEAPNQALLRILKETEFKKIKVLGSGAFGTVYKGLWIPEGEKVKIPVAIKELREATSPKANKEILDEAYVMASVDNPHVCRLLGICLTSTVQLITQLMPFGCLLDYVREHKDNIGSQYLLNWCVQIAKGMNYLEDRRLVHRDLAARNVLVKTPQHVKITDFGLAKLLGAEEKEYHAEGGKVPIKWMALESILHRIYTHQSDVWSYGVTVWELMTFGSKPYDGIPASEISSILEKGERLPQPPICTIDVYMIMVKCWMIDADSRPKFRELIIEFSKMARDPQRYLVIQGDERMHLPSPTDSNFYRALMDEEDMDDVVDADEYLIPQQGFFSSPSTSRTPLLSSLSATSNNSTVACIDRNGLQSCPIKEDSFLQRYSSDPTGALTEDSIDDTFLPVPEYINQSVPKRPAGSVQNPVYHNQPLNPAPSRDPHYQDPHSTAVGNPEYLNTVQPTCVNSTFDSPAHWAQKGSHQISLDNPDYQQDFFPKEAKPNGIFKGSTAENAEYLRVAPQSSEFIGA
The target of assay [8] is Follistatin-related protein 3 (Homo sapiens) (UniProt O95633). Briefly: compounds binding follistatin-related protein 3 – biochemical, small-molecule microarray, 635 nm fluorescence, primary screen (AID 1105).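 Further: score merges emission near 667 nm and signal to noise per printed spot across three slides.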 Conditions: FSTL3 binding, higher = more signal.
Follistatin-related protein 3 (Homo sapiens), sequence (O95633 whole entry, looked up): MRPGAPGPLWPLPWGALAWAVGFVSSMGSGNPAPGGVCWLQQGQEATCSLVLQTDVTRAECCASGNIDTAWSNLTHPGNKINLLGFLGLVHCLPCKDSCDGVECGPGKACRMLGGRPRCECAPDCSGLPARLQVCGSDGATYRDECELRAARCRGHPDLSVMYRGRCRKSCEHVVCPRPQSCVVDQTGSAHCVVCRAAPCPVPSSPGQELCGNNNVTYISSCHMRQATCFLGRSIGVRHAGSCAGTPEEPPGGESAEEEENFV
The target of assay [9] is Dickkopf-related protein 1 (Homo sapiens) (UniProt O94907). Put plainly: small molecules binding DKK1 protein – biochemical, small-molecule microarray, 635 nm fluorescence scan, primary screen (AID 1106).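 Further: score merges emission near 667 nm with signal to noise over three replicate slides.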 The settings on record: higher = more signal.
Dickkopf-related protein 1 (Homo sapiens), sequence (O94907 whole entry, looked up): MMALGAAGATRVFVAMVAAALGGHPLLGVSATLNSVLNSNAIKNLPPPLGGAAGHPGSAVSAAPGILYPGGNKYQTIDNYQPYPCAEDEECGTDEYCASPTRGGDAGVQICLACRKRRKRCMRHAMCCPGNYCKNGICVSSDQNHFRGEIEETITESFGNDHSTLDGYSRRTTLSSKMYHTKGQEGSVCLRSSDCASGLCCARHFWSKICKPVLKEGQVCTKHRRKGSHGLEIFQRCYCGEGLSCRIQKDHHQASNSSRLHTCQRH
Assay [10] has as its system Inhibin beta A chain (activin A). Put plainly: small molecules binding activin A – biochemical, small-molecule microarray, 635 nm fluorescence scan, primary screen (AID 1107).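 Further: mouse activin A protein probed at 4.33 µg/mL on printed slides; score merges bound-protein fluorescence near 667 nm with spot signal-to-noise.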 Conditions: INHBA, higher = more signal.
The subject of assay [11] is Human papillomavirus type 1a protein E7 (residues 44-93). Briefly: small molecules binding HPV E7 44-93 – biochemical, small-molecule microarray, residues 44-93, 635 nm fluorescence, primary screen (AID 1108).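 Further: E7 fragment applied at 1 µg/mL in TBST for 1 h at 4 C; score combines spot fluorescence with its signal to noise ratio.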 The settings on record: fluorescence 635 nm, higher = more signal.
Assay [12] can be described thus: hepatitis C replication reporter changes, two-sided – Huh7 cells, luciferase reporter, HCV replication inhibitor project, primary screen (AID 1109).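 Further: huh7 hepatoma cells harbouring a luciferase neomycin HCV replicon reporter; luciferase luminescence as measure of HCV replicon replication; test concentration not given here.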 Conditions: Huh7 HCV replicon luciferase reporter, 48 h; higher = more signal.
Assay [13] has as its target Left-right determination factor 2 (Homo sapiens) (UniProt O00292). Briefly: small molecules binding LEFTY2 protein – biochemical, small-molecule microarray, 635 nm fluorescence scan, primary screen (AID 1110). Conditions: higher = more signal.
Assay [14] has as its target Calmodulin-1 (Homo sapiens) (UniProt P0DP23). Put plainly: small molecules binding calmodulin-1 with EGTA – biochemical, small-molecule microarray, Cy5-labelled CALM1, profiling panel (AID 1111).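 Further: labelled calmodulin applied in Tris saline Tween buffer holding calcium plus EGTA and DTT.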 Conditions: Cy5-CALM1 binding fluorescence, higher = more signal.
For assay [15] the target is unchanged. Put plainly: small molecules binding Ca-loaded calmodulin-1 – biochemical, small-molecule microarray, Cy5-labelled CALM1, plus calcium, artefact control for SMM control-protein annotation, profiling panel (AID 1112).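 Further: score merges spot fluorescence with signal to noise from triplicate slides.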 The settings on record: Cy5-CALM1 binding fluorescence, higher = more signal.
Assay [16] is described as follows: probe aWnt5a binding to arrayed compounds – biochemical, biotinylated probe, 635/667 nm fluorescence, primary screen (AID 1113).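 Further: score merges 667 nm fluorescence intensity with signal-to-noise per printed feature.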 Conditions: small-molecule microarray, higher = more signal.
A short description of assay [17]: probe aShh binding to arrayed compounds – biochemical, biotinylated probe, 635/667 nm fluorescence, primary screen (AID 1114).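 Further: probe is biotin-labelled aShh protein from a stem cell growth factor screen; measures binding of labelled protein to compounds printed on the slide; score merges feature fluorescence at 667 nm with signal-to-noise.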 The settings on record: small-molecule microarray, higher = more signal.
A short description of assay [18]: probe aNog binding to arrayed compounds – biochemical, biotinylated probe, 635/667 nm fluorescence, primary screen (AID 1115).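 Further: probe is biotinylated aNog protein used at 0.15 µg/mL for 1 h at 4 C; z-score combines 667 nm fluorescence of each spot with its signal to noise.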 Conditions: small-molecule microarray, higher = more signal.
The target of assay [19] is Torsin-1A-interacting protein 1 (Homo sapiens) (UniProt Q5JTV8). Briefly: compound microarray binding of lysate hLAP1 – cell lysate, small-molecule microarray, COS7 lysate, 635/667 nm fluorescence, primary screen (AID 1116). The settings on record: 635 nm fluorescence, higher = more signal.
Torsin-1A-interacting protein 1 (Homo sapiens), sequence (Q5JTV8 whole entry, looked up): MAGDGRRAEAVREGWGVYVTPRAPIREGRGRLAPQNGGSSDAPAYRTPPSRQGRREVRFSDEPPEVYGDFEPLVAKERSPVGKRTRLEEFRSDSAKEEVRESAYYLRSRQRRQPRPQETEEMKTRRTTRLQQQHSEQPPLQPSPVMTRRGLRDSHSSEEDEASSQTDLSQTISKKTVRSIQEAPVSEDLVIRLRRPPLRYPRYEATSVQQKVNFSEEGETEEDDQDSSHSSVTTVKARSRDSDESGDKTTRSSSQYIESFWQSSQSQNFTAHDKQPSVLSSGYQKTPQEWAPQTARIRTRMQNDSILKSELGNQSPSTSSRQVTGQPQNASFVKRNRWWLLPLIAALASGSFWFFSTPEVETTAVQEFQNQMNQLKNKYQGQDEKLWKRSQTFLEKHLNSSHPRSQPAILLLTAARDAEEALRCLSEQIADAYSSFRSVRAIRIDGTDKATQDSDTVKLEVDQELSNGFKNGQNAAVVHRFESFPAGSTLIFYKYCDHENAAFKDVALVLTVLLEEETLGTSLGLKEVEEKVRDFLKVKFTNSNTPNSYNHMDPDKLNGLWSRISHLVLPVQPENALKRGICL
Assay [20] has as its target Alpha-bungarotoxin (Bungarus multicinctus) (UniProt P60615). Briefly: compounds binding labelled alpha-BTX control protein – biochemical, small-molecule microarray, Alexa647 label, 635/667 nm fluorescence, artefact control for SMM control protein annotation, profiling panel (AID 1117). The settings on record: alpha-BTX-A647 binding fluorescence, higher = more signal.

Left-right determination factor 2 (Homo sapiens), sequence (O00292 whole entry, looked up): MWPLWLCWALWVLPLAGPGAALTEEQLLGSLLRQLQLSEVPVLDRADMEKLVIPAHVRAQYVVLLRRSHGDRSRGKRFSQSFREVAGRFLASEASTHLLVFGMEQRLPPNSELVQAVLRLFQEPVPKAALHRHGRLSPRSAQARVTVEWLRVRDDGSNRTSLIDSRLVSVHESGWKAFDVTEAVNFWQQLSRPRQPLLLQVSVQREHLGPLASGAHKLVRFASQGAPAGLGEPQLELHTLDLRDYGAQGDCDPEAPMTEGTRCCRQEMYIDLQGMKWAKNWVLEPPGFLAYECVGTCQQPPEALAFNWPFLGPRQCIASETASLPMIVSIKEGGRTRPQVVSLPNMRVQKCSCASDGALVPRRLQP
Fibroblast growth factor 10 (Homo sapiens), sequence (O15520 whole entry, looked up): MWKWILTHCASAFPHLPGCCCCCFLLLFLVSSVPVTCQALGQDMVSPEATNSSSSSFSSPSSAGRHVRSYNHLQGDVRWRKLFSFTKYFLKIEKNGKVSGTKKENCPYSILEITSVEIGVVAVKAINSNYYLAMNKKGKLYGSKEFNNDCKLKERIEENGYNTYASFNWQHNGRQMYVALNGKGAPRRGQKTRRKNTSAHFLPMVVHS
Alpha-bungarotoxin (Bungarus multicinctus), sequence (P60615 whole entry, looked up): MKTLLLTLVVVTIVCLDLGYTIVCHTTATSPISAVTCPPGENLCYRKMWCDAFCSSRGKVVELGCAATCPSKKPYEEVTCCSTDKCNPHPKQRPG

With `COC(=O)[C@@]1(Cc2ccc(F)cc2)[C@H]2c3cc(C(=O)N(C)C)n(Cc4nc5ccccc5[nH]4)c3C[C@H]2CN1C(=O)c1ccccc1`, the composite z-score in assay [1] was 1.62; in assay [2], 0.69; in [3] it was 0.969; in [5] it was 0.63; in assay [6], -0.136; in assay [7], 0.314. Moreover, the composite z-score in [8] is 0.296; in assay [9], -0.419; in assay [10], 0.538; in assay [11] it was 1.32; in assay [13], -0.423; in assay [14], 1.42. Further, the composite z-score came to 0.114 in [15]; 0.178 in assay [16]; 0.603 in assay [17]; 0.485 in assay [18]; 0.778 in assay [19]; 0.324 in assay [20]. Also, the z-score in assay [4] is -1.62 (inactive); in [12] it was -0.494.
Regarding `CCOC1=C2C(CN(S(=O)(=O)c3ccc(C)cc3)C2c2ccc(C)cc2)C2C(=O)N(c3ccccc3)C(=O)C2C1` (stereo not given), the composite z-score in assay [1] was determined as 0.9; in assay [2] it was 0.0373; in assay [3], 0.267; in assay [5], 1.25; in assay [6], 0.36; in assay [7] it was 0.171. Moreover, the composite z-score in assay [8] came to 0.782; in [9] it was 0.207; in [10], 0.809; in assay [11], 1.11; in assay [13], 0.349; in assay [14], 0.861. Further, the composite z-score in assay [15] was 0.528; in assay [16], -0.106; in assay [17], 0.0893; in [18], 0.194; in assay [19], 0.326; in [20], 0.389. The z-score in assay [4] was -0.113 (inactive); in [12] it was -0.348.
As for `[N-]=[N+]=NCc1ccccc1[C@@H]1OC(c2ccc(OCCCO)cc2)=N[C@]1(CCS(=O)(=O)c1ccccc1)C(=O)NCCN1CCOCC1`, the composite z-score was found to be 0.916 in [1]; 0.934 in assay [2]; 0.952 in assay [3]; 1.42 in assay [5]; 1.05 in [6]; 0.778 in [7]. Besides, the composite z-score in assay [8] came to 1.46; in [9] it was 0.535; in [10], 0.745; in [11], 1.5; in [13], 0.623; in [14] it was 1.65. In addition, the composite z-score in [15] was -0.173; in assay [16], 0.132; in assay [17], 0.323; in [18], 1.17; in [19] it was 2.04; in assay [20] it was 1.95. The figures for the z-score in [4] and in assay [12] were -0.406 (inactive) and -0.351, respectively.
As to `COCCOC(=O)N1C(=O)[C@@]2(c3cc(C#CC4(O)CCCCCC4)ccc31)[C@H](c1ccc(O)cc1)N1[C@H](c3ccccc3)[C@H](c3ccccc3)OC(=O)[C@H]1[C@@H]2C(=O)Nc1nc2ccccc2s1`, the composite z-score in assay [1] was 0.483; in assay [2], 1.17; in [3], 0.784; in assay [5], 1.35; in [6] it was 1.31; in [7] it was 0.487. For the same compound, the composite z-score was determined as 1.38 in assay [8]; 0.857 in assay [9]; 1.33 in assay [10]; 1.36 in assay [11]; 0.463 in assay [13]; 2.01 in assay [14]. Also, the composite z-score in [15] was 0.516; in assay [16], 0.0932; in assay [17], -0.131; in assay [18] it was 3.16; in assay [19], 1.35; in assay [20] it was 2.21. The z-score in [4] is -0.54 (inactive); in assay [12], -0.768.
`COc1ccc([C@H]2C[C@H]3C(Br)=C[C@@H]2C(=O)[C@]32CO2)cc1`: the composite z-score in assay [1] was 0.0371; in [2], -0.308; in [3] it was -0.193; in assay [5], -0.105; in assay [6], -0.515; in assay [7], 0.427. The composite z-score in assay [8] is 0.202; in assay [9] it was 1.03; in assay [10], 1.52; in assay [11], -0.693; in [13] it was 0.446; in assay [14], -0.0833. Also, the composite z-score in [15] was -0.798; in assay [16], 0.0136; in [17] it was -0.138; in assay [18] it was -0.158; in assay [19], 0.252; in [20], 0.29. Further, the z-score in assay [4] is -0.613 (inactive); in [12], -2.46.
